Experimental data reported in PubChem BioAssay (Tox21).
“And” between values parts separate entries of the source, which are not always exact repeats. Equal values may be shown once. Records with an inconclusive call do not appear. Where a call stands in place of a potency, no number is given. Where a structure was tested more than once in an assay, its records may differ in their call. The source made the active and inactive calls. Unless noted, calls follow the shape of the dose curve; as a rule, active = well fitted curve in the direction sought with a large enough effect in the repeat runs; inconclusive = weak or mixed curves; inactive = no such curve, though single readings can be large; an effect the other way counts as inactive or inconclusive.

How the values were obtained:
[1] = molecular target: Acetylcholinesterase (Homo sapiens) (UniProt P22303); assay: Acetylcholinesterase (AChE) small molecule antagonists: enzyme-based qHTS assay (AID 1347397; calls by dose curve; also: nearly all actives have a fitted effect of over 55% in size); conditions: Potency: AChE enzyme activity inhibition
How it was run: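 Compound or DMSO vehicle was pin-transferred onto recombinant human AChE (50 mU/mL as dispensed) and left 30 min at room temperature. Acetylthiocholine with DTNB then started the reaction, read colorimetrically 10 min later.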

[2] = molecular target: Acetylcholinesterase (Homo sapiens) (UniProt P22303); assay: Acetylcholinesterase (AChE) small molecule antagonists: fluorescence cell-based qHTS assay (AID 1347398; calls by dose curve; also: nearly all actives have a fitted effect of over 50% in size; also: potency is read from the fitted curve at half-maximal effect); conditions: Potency: AChE activity
How it was run: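 Using neuroblastoma SH-SY5Y cells as the enzyme source, test chemicals are preincubated 30 min at 37 C; AChE-driven acetylthiocholine cleavage is then quantified by thiocholine-dependent Thiolite Green fluorescence after 40 min at room temperature.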

[3] = molecular target: Acetylcholinesterase (Homo sapiens) (UniProt P22303); assay: Acetylcholinesterase (AChE) small molecule antagonists: enzyme-based qHTS assay with human liver microsomes (AID 1347399; calls by dose curve; also: nearly all actives have a fitted effect of over 60% in size; also: potency is read from the fitted curve at half-maximal effect); conditions: Potency: qHTS inhibition
How it was run: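 Recombinant human AChE (50 mU/mL in the enzyme mix) and human liver microsomes (0.25 mg/mL final) were preincubated with compound and NADPH (0.25 mg/mL final) for 30 min at 37 C. Acetylthiocholine/DTNB was then added; thiocholine was read colorimetrically after 10 min at room temperature.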

[4] = molecular target: Cytochrome P450 2C19 (Homo sapiens) (UniProt P33261); assay: Cytochrome P450 Family 2 Subfamily C Member 19 (CYP2C19) small molecule antagonists: luciferase reporter qHTS assay (AID 1671197); also: nearly all actives have a fitted effect of over 65% in size; also: potency is read from the fitted curve at half-maximal effect; as to activity change, negative = inhibition: series mostly up to about 120 µM
How it was run: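 CYP2C19 P450-Glo, 1536-well qHTS. Cpd + enzyme/proluciferin substrate 10 min RT; + NADPH regen, 37C 1 h; stop with luciferin detection reagent, 20 min RT, luminescence (RLU). Pos ctrl ketoconazole.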

[5] = molecular target: Cytochrome P450 1A2 (Homo sapiens) (UniProt P05177); assay: Cytochrome P450 Family 1 Subfamily A Member 2 (CYP1A2) small molecule antagonists: luciferase reporter qHTS assay (AID 1671199); also: nearly all actives have a fitted effect of over 50% in size; also: potency is read from the fitted curve at half-maximal effect; as to activity change, negative = inhibition: series mostly up to about 120 µM
How it was run: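 Quantitative high-throughput format using the P450-Glo CYP1A2 system. Reaction initiated by NADPH regeneration solution, 1 h at room temperature, then stopped with detection reagent; luminescence measured 20 min later.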

[6] = molecular target: Voltage-gated inwardly rectifying potassium channel KCNH2 (Homo sapiens) (UniProt Q12809); assay: Human Ether-a-go-go-Related Gene (hERG) channel small molecule antagonists: fluorescence cell-based qHTS assay (AID 1671200); also: nearly all actives have a fitted effect of over 50% in size; also: potency is read from the fitted curve at half-maximal effect;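 as to activity change, negative = inhibition: hERG-expressing U2OS cells given a thallium stimulus after FluxOR II dye loading; series mostly up to about 77 µM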
How it was run: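 Cell line hERG-U2OS; dye FluxOR II, 1 h RT dark; Tl+ stimulus; ex 480/em 540 nm, read each second for 2 min.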

[7] = molecular target: Cytochrome P450 3A4 (Homo sapiens) (UniProt P08684); assay: Cytochrome P450 Family 3 Subfamily A Member 4 (CYP3A4) small molecule antagonists: luciferase reporter qHTS assay (AID 1671201); also: nearly all actives have a fitted effect of over 50% in size; also: potency is read from the fitted curve at half-maximal effect; as to activity change, negative = inhibition: series mostly up to about 120 µM
How it was run: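 Room-temperature assay throughout: 10 min compound–enzyme/substrate preincubation, 1 h reaction after NADPH regeneration solution, 20 min detection. Luciferin formed from proluciferin substrate is quantified by luminescence.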

[8] = molecular target: Cytochrome P450 2C9 (Homo sapiens) (UniProt P11712); assay: Cytochrome P450 Family 2 Subfamily C Member 9 (CYP2C9) small molecule antagonists: luciferase reporter qHTS assay (AID 1671198); also: nearly all actives have a fitted effect of over 50% in size; also: potency is read from the fitted curve at half-maximal effect; as to activity change, negative = inhibition: series mostly up to about 120 µM
How it was run: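 CYP2C9 activity was measured with a P450-Glo proluciferin substrate. Enzyme–substrate mix was held with compound for 10 min at room temperature, then NADPH regeneration solution was added for 1 h at 37C. Luciferin product was read as luminescence.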

[9] = molecular target: Cytochrome P450 2D6 (Homo sapiens) (UniProt P10635); assay: Cytochrome P450 Family 2 Subfamily D Member 6 (CYP2D6) small molecule antagonists: luciferase reporter qHTS assay (AID 1671196); also: nearly all actives have a fitted effect of over 50% in size; also: potency is read from the fitted curve at half-maximal effect; as to activity change, negative = inhibition: series mostly up to about 120 µM
How it was run: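 Quantitative HTS of Tox21 chemicals against CYP2D6 using a luminescent proluciferin substrate. After NADPH addition, 1 h room-temperature reaction; luminescence recorded 20 min post detection reagent.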

Chain of Cytochrome P450 2C19 (Homo sapiens) (P33261 whole entry, looked up): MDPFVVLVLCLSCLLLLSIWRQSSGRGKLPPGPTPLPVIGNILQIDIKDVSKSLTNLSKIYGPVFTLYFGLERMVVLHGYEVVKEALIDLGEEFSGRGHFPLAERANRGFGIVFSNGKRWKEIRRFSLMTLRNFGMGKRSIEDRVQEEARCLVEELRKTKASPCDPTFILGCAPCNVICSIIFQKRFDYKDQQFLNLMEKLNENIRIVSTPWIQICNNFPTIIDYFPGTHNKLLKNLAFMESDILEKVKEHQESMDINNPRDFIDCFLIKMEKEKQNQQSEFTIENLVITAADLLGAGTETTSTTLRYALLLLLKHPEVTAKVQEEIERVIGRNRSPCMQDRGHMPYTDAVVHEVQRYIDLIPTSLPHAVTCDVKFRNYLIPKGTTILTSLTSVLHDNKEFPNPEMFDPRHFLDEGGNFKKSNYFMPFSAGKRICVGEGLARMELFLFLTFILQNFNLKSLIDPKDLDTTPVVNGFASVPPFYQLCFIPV
Chain of Cytochrome P450 2D6 (Homo sapiens) (P10635 whole entry, looked up): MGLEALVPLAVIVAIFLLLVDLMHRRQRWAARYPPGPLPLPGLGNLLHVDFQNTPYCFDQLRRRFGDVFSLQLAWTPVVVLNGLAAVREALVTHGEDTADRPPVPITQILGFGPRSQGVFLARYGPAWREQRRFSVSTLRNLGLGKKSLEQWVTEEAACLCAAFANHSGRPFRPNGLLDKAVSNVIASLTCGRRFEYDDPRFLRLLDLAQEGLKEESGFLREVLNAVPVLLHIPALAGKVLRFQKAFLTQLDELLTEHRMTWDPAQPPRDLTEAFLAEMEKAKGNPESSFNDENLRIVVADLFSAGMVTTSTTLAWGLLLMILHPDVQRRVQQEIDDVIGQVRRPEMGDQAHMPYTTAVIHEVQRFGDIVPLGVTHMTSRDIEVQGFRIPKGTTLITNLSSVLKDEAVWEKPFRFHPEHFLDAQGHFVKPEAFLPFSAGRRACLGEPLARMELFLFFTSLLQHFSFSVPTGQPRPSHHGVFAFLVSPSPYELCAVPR
Chain of Voltage-gated inwardly rectifying potassium channel KCNH2 (Homo sapiens) (Q12809 whole entry, looked up): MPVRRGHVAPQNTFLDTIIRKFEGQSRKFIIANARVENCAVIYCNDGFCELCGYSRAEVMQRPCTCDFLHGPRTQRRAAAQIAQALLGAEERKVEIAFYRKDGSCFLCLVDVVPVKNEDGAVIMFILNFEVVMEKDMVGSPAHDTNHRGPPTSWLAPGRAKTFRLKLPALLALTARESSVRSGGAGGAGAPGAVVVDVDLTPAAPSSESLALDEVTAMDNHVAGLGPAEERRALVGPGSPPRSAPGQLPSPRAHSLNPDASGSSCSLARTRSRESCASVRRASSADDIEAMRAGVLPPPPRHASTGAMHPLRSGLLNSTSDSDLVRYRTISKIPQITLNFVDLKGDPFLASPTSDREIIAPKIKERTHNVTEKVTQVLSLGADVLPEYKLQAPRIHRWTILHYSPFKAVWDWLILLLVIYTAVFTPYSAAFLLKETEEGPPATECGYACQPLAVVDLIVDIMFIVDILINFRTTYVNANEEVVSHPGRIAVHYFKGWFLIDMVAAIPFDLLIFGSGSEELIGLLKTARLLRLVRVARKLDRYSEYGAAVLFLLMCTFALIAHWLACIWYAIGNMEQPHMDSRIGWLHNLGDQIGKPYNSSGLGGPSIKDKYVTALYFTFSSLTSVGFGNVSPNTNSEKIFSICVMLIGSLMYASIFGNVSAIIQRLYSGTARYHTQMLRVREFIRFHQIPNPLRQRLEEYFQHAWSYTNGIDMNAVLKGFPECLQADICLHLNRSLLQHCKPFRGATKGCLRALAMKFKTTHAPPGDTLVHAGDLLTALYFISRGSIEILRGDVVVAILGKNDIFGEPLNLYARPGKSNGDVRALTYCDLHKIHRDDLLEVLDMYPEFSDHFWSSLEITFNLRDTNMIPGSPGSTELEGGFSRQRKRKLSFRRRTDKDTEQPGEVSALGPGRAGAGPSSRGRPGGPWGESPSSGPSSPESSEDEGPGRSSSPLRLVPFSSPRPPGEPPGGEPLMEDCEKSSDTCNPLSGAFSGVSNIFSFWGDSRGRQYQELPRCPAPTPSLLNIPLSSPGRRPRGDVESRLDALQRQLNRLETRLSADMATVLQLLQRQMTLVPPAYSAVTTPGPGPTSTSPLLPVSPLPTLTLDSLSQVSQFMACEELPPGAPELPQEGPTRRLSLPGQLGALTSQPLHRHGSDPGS
Chain of Cytochrome P450 3A4 (Homo sapiens) (P08684 whole entry, looked up): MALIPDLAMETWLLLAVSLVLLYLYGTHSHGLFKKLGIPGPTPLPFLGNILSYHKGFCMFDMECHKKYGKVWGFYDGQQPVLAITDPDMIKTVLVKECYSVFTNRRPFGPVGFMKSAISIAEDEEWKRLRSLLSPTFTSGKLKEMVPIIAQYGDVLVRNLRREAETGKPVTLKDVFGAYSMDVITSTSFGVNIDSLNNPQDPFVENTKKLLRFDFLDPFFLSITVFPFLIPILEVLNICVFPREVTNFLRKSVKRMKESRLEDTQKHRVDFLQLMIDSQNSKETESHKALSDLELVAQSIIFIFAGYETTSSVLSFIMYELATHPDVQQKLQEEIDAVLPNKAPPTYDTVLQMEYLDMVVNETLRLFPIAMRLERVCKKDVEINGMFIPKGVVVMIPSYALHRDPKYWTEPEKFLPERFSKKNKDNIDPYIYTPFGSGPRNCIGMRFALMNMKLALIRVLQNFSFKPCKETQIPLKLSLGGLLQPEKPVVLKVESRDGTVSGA
Chain of Cytochrome P450 2C9 (Homo sapiens) (P11712 whole entry, looked up): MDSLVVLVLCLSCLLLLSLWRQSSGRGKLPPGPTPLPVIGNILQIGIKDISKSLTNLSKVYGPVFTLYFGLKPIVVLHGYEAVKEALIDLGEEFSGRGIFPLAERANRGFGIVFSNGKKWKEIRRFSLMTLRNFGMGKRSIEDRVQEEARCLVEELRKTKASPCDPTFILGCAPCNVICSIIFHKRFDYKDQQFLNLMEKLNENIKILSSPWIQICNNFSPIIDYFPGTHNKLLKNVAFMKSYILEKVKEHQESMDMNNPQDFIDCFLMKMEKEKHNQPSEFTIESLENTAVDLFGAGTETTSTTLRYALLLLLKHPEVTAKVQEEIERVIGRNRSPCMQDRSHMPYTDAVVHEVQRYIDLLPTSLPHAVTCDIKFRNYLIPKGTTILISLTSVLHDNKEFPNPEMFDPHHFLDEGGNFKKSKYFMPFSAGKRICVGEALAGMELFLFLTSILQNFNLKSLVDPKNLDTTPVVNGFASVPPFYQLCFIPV
Chain of Acetylcholinesterase (Homo sapiens) (P22303 whole entry, looked up): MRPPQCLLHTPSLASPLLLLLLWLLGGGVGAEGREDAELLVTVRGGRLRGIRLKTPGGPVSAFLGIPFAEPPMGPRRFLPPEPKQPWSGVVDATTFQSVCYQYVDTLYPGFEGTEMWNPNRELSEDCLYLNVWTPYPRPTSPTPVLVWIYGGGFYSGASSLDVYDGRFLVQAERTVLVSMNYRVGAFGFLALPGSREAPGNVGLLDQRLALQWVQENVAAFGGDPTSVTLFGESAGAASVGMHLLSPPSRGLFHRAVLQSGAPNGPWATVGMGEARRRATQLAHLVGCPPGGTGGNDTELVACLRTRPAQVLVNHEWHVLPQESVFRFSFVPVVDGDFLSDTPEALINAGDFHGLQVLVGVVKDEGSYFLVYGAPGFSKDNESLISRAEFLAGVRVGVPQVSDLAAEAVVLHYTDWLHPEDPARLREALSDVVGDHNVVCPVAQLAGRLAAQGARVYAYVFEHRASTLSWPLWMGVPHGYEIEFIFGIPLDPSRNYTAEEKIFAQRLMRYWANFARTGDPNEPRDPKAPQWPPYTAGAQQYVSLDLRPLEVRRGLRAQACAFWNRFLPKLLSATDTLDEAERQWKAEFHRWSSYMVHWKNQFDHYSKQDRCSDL
Chain of Cytochrome P450 1A2 (Homo sapiens) (P05177 whole entry, looked up): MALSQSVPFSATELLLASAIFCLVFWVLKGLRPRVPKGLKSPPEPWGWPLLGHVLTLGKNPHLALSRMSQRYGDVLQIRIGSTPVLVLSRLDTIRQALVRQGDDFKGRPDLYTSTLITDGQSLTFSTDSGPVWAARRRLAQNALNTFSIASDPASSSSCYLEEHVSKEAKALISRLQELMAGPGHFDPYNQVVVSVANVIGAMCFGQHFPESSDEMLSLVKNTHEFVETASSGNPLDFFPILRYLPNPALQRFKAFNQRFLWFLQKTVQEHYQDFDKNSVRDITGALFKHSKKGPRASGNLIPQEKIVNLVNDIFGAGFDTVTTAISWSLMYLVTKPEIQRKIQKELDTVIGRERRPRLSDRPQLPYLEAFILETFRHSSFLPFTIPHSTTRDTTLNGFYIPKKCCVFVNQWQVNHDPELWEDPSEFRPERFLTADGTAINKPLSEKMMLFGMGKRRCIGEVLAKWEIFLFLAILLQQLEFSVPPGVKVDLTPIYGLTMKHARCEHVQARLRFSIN

SMILES | Potency [1] | Potency [2] | Potency [3] | Potency [4] | Potency [5] | Potency [6] | Potency [7] | Potency [8] | Potency [9] | activity change, negative = inhibition [9]
CC1=C(C(=O)Nc2ccccc2)SCCO1 | inactive | inactive | inactive | 36.2 µM (active) and 22.4 µM (active) | 12.8 µM (active) and 12.6 µM (active) | inactive | inactive |  |  | 
CCCCOC(=O)COC(=O)c1ccccc1C(=O)OCCCC | inactive | inactive | inactive | 7.93 µM (active) and 11.2 µM (active) | 11.2 µM (active) and 20 µM (active) |  | 22.3 µM (active) and 35.6 µM (active) | 6.3 µM (active) and 7.1 µM (active) |  | 
Clc1cccc(C(Cl)(Cl)Cl)n1 |  | inactive | inactive | inactive | 11.2 µM (active) | inactive | inactive |  | inactive | 
CC1(C)Cc2cccc(O)c2O1 |  | inactive | inactive | inactive |  | inactive | inactive |  | inactive | 
[Cl-].[Cl-].[Cl-].[Fe+3] |  |  |  |  |  | inactive |  |  |  | 
CCC(=O)Nc1ccc(Cl)c(Cl)c1 |  | inactive | inactive | 22.9 µM (active) and 35.6 µM (active) | 5.13 µM (active) and 7.1 µM (active) | inactive |  |  | 36.3 µM (active) | 
COc1ccc(CO)cc1 |  |  |  |  |  | inactive |  |  |  | 
CC(C)COC(=O)c1ccccc1C(=O)OCC(C)C |  | inactive | inactive | 10 µM (active) and 11.2 µM (active) | 12.6 µM (active) and 8.94 µM (active) |  | inactive |  | inactive | 
CNC(=S)S |  | inactive | inactive | 38.9 µM (active) | inactive | inactive | inactive |  | inactive | 
COP(=S)(OC)SCn1nnc2ccccc2c1=O |  |  | inactive | 1.1 µM (active) and 894 nM (active) | 27.7 µM (active) and 28.3 µM (active) | inactive | 7.81 µM (active) and 11.2 µM (active) | 5.53 µM (active) and 3.99 µM (active) | 55.3 µM (active) and 39.9 µM (active) | 
CC(C)CON=O |  | inactive | inactive | inactive |  | inactive | inactive |  |  | 2.15% [at 23.6 µM] (inactive)
N#Cc1cccnc1 |  | inactive | inactive | 38.8 µM (active) and inactive | inactive | inactive | inactive |  | inactive | 
C[N+](C)(C)C |  | inactive | inactive | inactive | inactive |  | inactive | inactive | inactive | 
CS(=O)(=O)NC(=O)c1cc(Oc2ccc(C(F)(F)F)cc2Cl)ccc1[N+](=O)[O-] |  | inactive | inactive | inactive and 79.6 µM (active) | inactive | inactive | inactive | 19.3 µM (active) and 17.8 µM (active) | inactive | 
O=[N+]([O-])c1ccc(Nc2ccccc2)cc1 |  | inactive | inactive | 8.03 µM (active) and 20 µM (active) | 12.7 µM (active) and 22.4 µM (active) | inactive | inactive |  | 32 µM (active) and 35.6 µM (active) | 
NN=C(N)N |  |  |  | 44.8 µM (active) and inactive | 31.7 µM (active) and 27.5 µM (active) | inactive | inactive | inactive | inactive | 
COC(=O)Nc1nc2ccccc2[nH]1 |  | inactive | inactive | inactive | 11.2 µM (active) and 20 µM (active) | inactive |  |  | inactive | 
Cc1cc(Cl)ccc1N=CN(C)C |  |  |  | 79.6 µM (active) and inactive | 22.4 µM (active) and 28.3 µM (active) | inactive | inactive | inactive | 35.6 µM (active) | 
C=C(C)C#N |  | inactive | inactive | inactive | inactive | inactive | inactive | inactive | inactive | 
Cc1cccc(N=Nc2ccc(N(C)C)cc2)c1 |  | inactive | inactive | 10.2 µM (active) and 17.8 µM (active) | 2.28 µM (active) and 3.56 µM (active) | inactive | inactive |  | inactive | 

SMILES | Potency [1] | Potency [2] | Potency [3] | Potency [4] | Potency [5] | Potency [6] | Potency [7] | Potency [8] | Potency [9] | activity change, negative = inhibition [9]
Oc1ccc(Cl)cc1Cc1ccccc1 |  | inactive | inactive | 3.56 µM (active) and 1.61 µM (active) and 2.19 µM (active) | 44.8 µM (active) and 33 µM (active) and 30.9 µM (active) | inactive | inactive |  | 67.8 µM (active) and inactive | 
CCCCSP(=O)(SCCCC)SCCCC |  |  | 5.51 µM (active) and 5.03 µM (active) | 7.78 µM (active) and 2.52 µM (active) | 21.9 µM (active) and 12.6 µM (active) | inactive |  |  |  | 
CC1(C)C(C(=O)OC(C#N)c2cccc(Oc3ccccc3)c2)C1(C)C (configuration not stated) |  | inactive | inactive | 9 µM (active) and 22.4 µM (active) |  | inactive | inactive |  | inactive | 
O=[N+]([O-])/N=C1\NCCN1Cc1ccc(Cl)nc1 |  | inactive | inactive | inactive | inactive | inactive | inactive | inactive | inactive | 
Clc1cccc(Cl)c1 |  | inactive | inactive | 62.8 µM (active) and inactive |  | inactive | inactive | inactive | inactive | 
CCNCC |  |  |  | inactive | inactive and 28.3 µM (active) | inactive | inactive | inactive | inactive | 
C=CC(Cl)CCl (configuration not stated) |  | inactive | inactive | 40.7 µM (active) and inactive |  | inactive | inactive |  | inactive | 
ClCc1ccccn1 |  | inactive | inactive | 78.1 µM (active) and inactive | inactive | inactive | inactive | inactive | 39.2 µM (active) | 
O=[N+]([O-])c1ccc(Cl)c([N+](=O)[O-])c1 |  | inactive | inactive | 40.6 µM (active) and 79.6 µM (active) | 12.8 µM (active) and 11.2 µM (active) | inactive | inactive |  |  | 
N#CCCCCC#N |  | inactive | inactive | 72.5 µM (active) and inactive |  | inactive | inactive | inactive | inactive | 
c1ccc(C2CO2)cc1 (configuration not stated) |  | inactive | inactive | inactive and 35.6 µM (active) | inactive | inactive | inactive |  | inactive | 
C[C@]12CCC(=O)C=C1CC[C@@H]1[C@@H]2CC[C@@]2(C)[C@H]1CC[C@]2(C)O |  | inactive | inactive | 35.9 µM (active) and inactive | inactive | inactive | inactive |  | 45.2 µM (active) and inactive | 
Cl |  |  |  |  |  | inactive |  |  |  | 
N#CC(c1ccccc1)c1ccccc1 |  | inactive | inactive | 4.48 µM (active) and 5.03 µM (active) |  | inactive | inactive | 22.4 µM (active) and 35.6 µM (active) | inactive | 
CC(C)Nc1nc(Cl)nc(NC(C)C)n1 |  | inactive and 31.7 µM (active) | inactive | inactive and 35.6 µM (active) | 10 µM (active) and 20 µM (active) | inactive | inactive | inactive | inactive | 
COP(=S)(OC)Oc1ccc(S(=O)(=O)N(C)C)cc1 |  |  | inactive | 79.6 nM (active) and 55 nM (active) | 31.7 µM (active) and inactive | inactive | 7.96 µM (active) and 6.92 µM (active) | 356 nM (active) and 490 nM (active) | 35.6 µM (active) | 
CCCCCCCCCC(CC)c1ccc(S(=O)(=O)O)cc1 (configuration not stated) |  | inactive | inactive | 40.1 µM (active) and inactive and 35.6 µM (active) | 63.2 µM (active) and inactive and 63.3 µM (active) | inactive | inactive |  | inactive and 50.2 µM (active) | 
CNC(=O)CSP(=S)(OC)OC |  | inactive | inactive | 10.3 µM (active) and 20 µM (active) |  | inactive |  |  | inactive and 35.5 µM (active) | 
CCCCCCCC[N+](C)(CCCCCCCC)CCCCCCCC |  | 63.2 µM (active) and inactive and 79.6 µM (active) | inactive | 5.63 µM (active) and 3.56 µM (active) and 31.7 µM (active) | 39.8 µM (active) and 35.6 µM (active) | 21.8 nM (active) and 39 nM (active) and 977 nM (active) | 1 µM (active) and 449 nM (active) and 6.33 µM (active) | 28.2 µM (active) and 2.83 µM (active) and 35.6 µM (active) | 28.2 nM (active) and 56.5 nM (active) and 564 nM (active) | 
CC(C)Nc1ccc(Nc2ccccc2)cc1 |  |  | inactive | 3.16 µM (active) and 3.99 µM (active) | 35.5 µM (active) and 35.6 µM (active) | 24.4 µM (active) | 12.6 µM (active) and 28.3 µM (active) | 501 nM (active) and 1.12 µM (active) | 8.91 µM (active) and 10 µM (active) | 
